# Assay results taken from PubChem BioAssay (NCI).
# This is part of a sample that, as a whole, favours compounds with a hit. Of some 83,000 tested, about 20% had one in any assay.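 Negative percent growth values reflect cell death: -40 means 40% of the cells present at the start died, and -100 means all died.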 Active and inactive are the calls of the source. The calls were made as follows: active = growth percent below 10; inactive = the rest.
# Test system: UACC-257 melanoma
# Experiment: NCI-60 one-dose screen, 48 h (100 = growth as untreated, 0 = no growth, -100 = all killed)
# Details: 10 µM unless noted
row,SMILES,growth
1,S=C(Sc1ccc(Cl)cc1)Sc1ccc(Cl)cc1,88% (inactive)
2,O=C(O)c1ccc([N+](=O)[O-])cc1S(=O)(=O)O,100% (inactive)
3,O=C(O)CC1=CCCCC1,100% (inactive)
4,O=C1C=C[C@H](O)[C@@]2(CO)O[C@@H]12,108% (inactive)
5,NC(=O)NCCO,97.8% (inactive)
6,O=C(O)C1CCCN1C(=O)OCc1ccccc1 (configuration not stated),105% (inactive)
7,C=CC(C)(C)n1cc(C2=C(O)C(=O)C(c3cn(C(C)(C)C=C)c4ccccc34)=C(O)C2=O)c2ccccc21,94% (inactive)
8,COC(=O)c1cccc([N+](=O)[O-])c1,95.5% (inactive)
9,CCOC(=O)C(=O)CC(=O)c1ccccc1,101% (inactive)
10,O=Cc1ccc(F)cc1,106% (inactive)
11,CC1CC2C3CCC4=CC(=O)CCC4(C)C3CCC2(C)C1(O)C(=O)CO (configuration not stated),114% (inactive)
12,CC(CC(CCC(=O)O)(c1ccccc1)c1ccccc1)N(C)C (configuration not stated),88.9% (inactive)
13,Cc1ccc(S(=O)(=O)Oc2ccc3sc4c(CO)ccc(NCCN(C)C)c4c(=O)c3c2)cc1,-82% [100 µM] (active)
14,O=C(OCC1CCCO1)c1ccc([N+](=O)[O-])cc1 (configuration not stated),85.5% (inactive)
15,Nc1c(Br)cc(O)c2c1C(=O)c1ccccc1C2=O,89.1% (inactive)
16,COc1ccc(Br)c2c1C(=O)CC2,119% (inactive)
17,CC(=O)N(C(C)=O)c1ccc(C)cc1,110% (inactive)
18,CC1(C)C2CCC1(C)C1(C2)OCCS1 (configuration not stated),102% (inactive)
19,O=c1n(CC2CO2)c(=O)n(CC2CO2)n1CC1CO1 (configuration not stated),86.6% (inactive)

row,SMILES,growth
1,S=C=Nc1ccc2ccccc2c1,99.7% (inactive)
2,O=C(O)c1c[nH]c2ccccc2c1=O,112% (inactive)
3,Cc1[nH]n(-c2ccccc2)c(=O)c1C=NC(=S)C(N)=S,97.7% (inactive)
4,CC(=O)N(C)N=Nc1ccc(C)cc1,101% (inactive)
5,COc1ccc2c(Cl)cc(NC(=O)Nc3c(C)cccc3C)nc2c1,76.8% (inactive)
6,O=C(c1ccc(Cl)cc1)N1CCCCC1,94% (inactive)
7,CC(=O)NC(O)C(Cl)Cl (configuration not stated),107% (inactive)
8,CCC(/C=C\C(C)=O)CC,94.8% (inactive)
9,CCOC(=O)C(COS(C)(=O)=O)(COS(C)(=O)=O)C(=O)OCC,105% (inactive)
10,CC(=O)NNC(=S)N/C=C/c1c(C)ccc([N+](=O)[O-])c1[N+](=O)[O-],99.6% (inactive)
11,CC(=O)N(CCCCCCN(C(C)=O)C(C)=O)C(C)=O,95.1% [100 µM] (inactive)
12,CC(=O)NCNC(C)=O,95.4% (inactive)
13,NNc1ncccn1,104% (inactive)
14,CC12CCC3c4ccc(O)cc4CCC3C1CCC2=O (configuration not stated),93.8% (inactive)
15,Nc1cc2ccccc2c(O)c1O,89.4% (inactive)
16,S=c1nc(-c2ccccn2)c(-c2ccccn2)n[nH]1,107% (inactive)
17,CC(C)Sc1ncnc2nc[nH]c12,91.7% (inactive)
18,Clc1cccc(Cl)c1C1CSc2ccccc2N=C1c1ccccc1 (configuration not stated),51.4% (inactive)

# Test system: M14 melanoma
# Experiment: as above
# Details: 10 µM unless noted
row,SMILES,growth
1,S=C(Sc1ccc(Cl)cc1)Sc1ccc(Cl)cc1,-45.1% (active)
2,O=C(O)CC1=CCCCC1,95.8% (inactive)
3,O=C1C=C[C@H](O)[C@@]2(CO)O[C@@H]12,85.9% (inactive)
4,NC(=O)NCCO,107% (inactive)
5,O=C(O)C1CCCN1C(=O)OCc1ccccc1 (configuration not stated),99.1% (inactive)
6,C=CC(C)(C)n1cc(C2=C(O)C(=O)C(c3cn(C(C)(C)C=C)c4ccccc34)=C(O)C2=O)c2ccccc21,69.9% (inactive)
7,COC(=O)c1cccc([N+](=O)[O-])c1,105% (inactive)
8,CCOC(=O)C(=O)CC(=O)c1ccccc1,97.1% (inactive)
9,O=Cc1ccc(F)cc1,106% (inactive)
10,CC1CC2C3CCC4=CC(=O)CCC4(C)C3CCC2(C)C1(O)C(=O)CO (configuration not stated),111% (inactive)
11,CC(CC(CCC(=O)O)(c1ccccc1)c1ccccc1)N(C)C (configuration not stated),95% (inactive)
12,Cc1ccc(S(=O)(=O)Oc2ccc3sc4c(CO)ccc(NCCN(C)C)c4c(=O)c3c2)cc1,-96.5% [100 µM] (active)
13,O=C(OCC1CCCO1)c1ccc([N+](=O)[O-])cc1 (configuration not stated),101% (inactive)
14,Nc1c(Br)cc(O)c2c1C(=O)c1ccccc1C2=O,100% (inactive)
15,COc1ccc(Br)c2c1C(=O)CC2,110% (inactive)
16,CC(=O)N(C(C)=O)c1ccc(C)cc1,114% (inactive)
17,CC1(C)C2CCC1(C)C1(C2)OCCS1 (configuration not stated),113% (inactive)
18,O=c1n(CC2CO2)c(=O)n(CC2CO2)n1CC1CO1 (configuration not stated),48.1% (inactive)

row,SMILES,growth
1,S=C=Nc1ccc2ccccc2c1,103% (inactive)
2,O=C(O)c1c[nH]c2ccccc2c1=O,101% (inactive)
3,Cc1[nH]n(-c2ccccc2)c(=O)c1C=NC(=S)C(N)=S,103% (inactive)
4,CC(=O)N(C)N=Nc1ccc(C)cc1,96.7% (inactive)
5,COc1ccc2c(Cl)cc(NC(=O)Nc3c(C)cccc3C)nc2c1,85.6% (inactive)
6,O=C(c1ccc(Cl)cc1)N1CCCCC1,104% (inactive)
7,CC(=O)NC(O)C(Cl)Cl (configuration not stated),110% (inactive)
8,CCOC(=O)C(COS(C)(=O)=O)(COS(C)(=O)=O)C(=O)OCC,104% (inactive)
9,CC(=O)NNC(=S)N/C=C/c1c(C)ccc([N+](=O)[O-])c1[N+](=O)[O-],89.6% (inactive)
10,CC(=O)N(CCCCCCN(C(C)=O)C(C)=O)C(C)=O,105% [100 µM] (inactive)
11,CC(=O)NCNC(C)=O,111% (inactive)
12,NNc1ncccn1,108% (inactive)
13,CC12CCC3c4ccc(O)cc4CCC3C1CCC2=O (configuration not stated),102% (inactive)
14,Nc1cc2ccccc2c(O)c1O,93.3% (inactive)
15,S=c1nc(-c2ccccn2)c(-c2ccccn2)n[nH]1,98.3% (inactive)
16,CC(C)Sc1ncnc2nc[nH]c12,105% (inactive)
17,Clc1cccc(Cl)c1C1CSc2ccccc2N=C1c1ccccc1 (configuration not stated),86.6% (inactive)
